Sampled rows, rich in hits. Any-hit rate of the full collection: about 7.4%.
ELG1 genotoxic = induces genotoxicity in HEK293T cells with luciferase-tagged ELG1; Potency, µM (series often up to 46 µM), inactives show at the highest dose activity change, positive = activation, usual class: activators; 1.3% of 330,000 active; HEK293T ELG1-luciferase reporter, luminescence, 16 h; also: % of control where 0% means no effect; nearly all actives have a fitted effect of over 60% in size
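Quantitative HTS format in 1536-well plates. HEK293T ELG1-luciferase reporter cells receive test compound and are incubated 16 hr at 37 °C, 5% CO2; ONE-Glo added, 30 min room temperature, then luminescence read.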
NPC1 promoter act = activators of NPC1 promoter. Potency, µM (series often up to 9.22 µM), without a hit: at the highest dose activation, hits mostly activators. Huh7 NPC1 promoter luciferase reporter, 24 h. 2.4% of 320,000 active. AID 485313; also: % of control where 0% means no effect; nearly all actives have a fitted effect of over 60% in size
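Stable NPC1-promoter luciferase Huh7 line; cpd (DMSO) 24 h, 37 °C, 5% CO2; Amplite luciferase reagent 10 min RT; luminescence readout. qHTS format.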
Rab9 promoter act = activates the Rab9 promoter. Huh7 Rab9 promoter-luciferase reporter, luminescence, 24 h. Potency, µM (titrated, usually from 9.22 µM), inactives show at the top dose activation, negative = inhibition, usual class: activators. 2.8% of 320,000 active; also: % of control where 0% means no effect; nearly all actives have a fitted effect of over 60% in size
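Cell-based reporter: Huh7 stable for Rab9 promoter-driven luciferase, plated in reduced-serum medium with 10% FBS at 1500 cells/well, compound-treated 24 h at 37 °C, luminescence read after 10 min reagent.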
FLuc modulator = firefly luciferase modulation, counter-screen for miR-21 project; purified FLuc, Km substrates, luminescence inhibition; Potency, µM (top dose mostly 57.5 µM), without a hit: top-dose activity change, negative = inhibition, actives largely listed as inhibitors; 6.9% of 360,000 active;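 also: plate controls were vehicle for no effect and reference inhibitor for full effect; nearly all actives have a fitted effect of over 55% in size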
Target sequence (P08659 whole entry, looked up): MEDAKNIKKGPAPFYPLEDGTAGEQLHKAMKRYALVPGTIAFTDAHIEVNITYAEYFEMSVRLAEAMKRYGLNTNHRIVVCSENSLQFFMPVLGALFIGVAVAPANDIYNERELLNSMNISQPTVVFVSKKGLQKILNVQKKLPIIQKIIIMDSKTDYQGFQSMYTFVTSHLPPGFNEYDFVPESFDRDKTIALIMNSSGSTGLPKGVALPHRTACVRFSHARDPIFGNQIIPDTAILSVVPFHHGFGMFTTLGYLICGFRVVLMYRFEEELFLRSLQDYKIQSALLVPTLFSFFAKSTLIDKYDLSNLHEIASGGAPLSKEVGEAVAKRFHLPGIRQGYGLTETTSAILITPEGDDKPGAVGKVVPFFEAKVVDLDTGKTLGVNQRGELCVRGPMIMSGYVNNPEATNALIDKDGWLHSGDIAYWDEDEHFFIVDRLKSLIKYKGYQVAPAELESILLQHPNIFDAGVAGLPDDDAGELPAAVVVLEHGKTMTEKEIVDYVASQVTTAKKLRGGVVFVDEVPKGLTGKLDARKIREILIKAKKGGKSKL
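Purified P. pyralis luciferase, 10 nM final, with Km-level 10 uM D-luciferin and 10 uM ATP in 50 mM Tris acetate pH 7.5, 10 mM Mg acetate, 0.01% Tween-20, 0.05% BSA; 6-point qHTS titration about 60 µM downward; luminescence read.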
SMN2 splice enh = SMN2 splice variant enhancement. HEK293 SMN2-luciferase splicing reporter, luminescence, 30-36 h. Potency, µM (top dose mostly 46.1 µM), without a hit: top-dose activity change, positive = activation, hits mostly activators. 2.8% of 210,000 active. AID 1458; also: % of control where 0% means no effect; nearly all actives have a fitted effect of over 55% in size
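HEK293 cells carry an SMN2 minigene-luciferase reporter in which exon 7 inclusion puts luciferase in frame. Cells were seeded at 2000 cells/well, attached for 10-12 hours, then exposed to compounds for 30-36 hours at 37C before ONE-Glo luminescence.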
Numbers without * were called inactive; u = inconclusive; x = no result given; [ ] = another dose, or the depositor's remark. Calls follow the shape of the dose curve; as a rule, active = well fitted curve in the direction sought with a large enough effect; inconclusive = small, poorly fitted or top-dose-only effect, or another doubt; inactive = no such curve, though single readings can be large; an effect the other way counts as inactive or inconclusive. Potency is read from the fitted curve at half-maximal effect.

SMILES	ELG1 genotoxic	NPC1 promoter act	Rab9 promoter act	FLuc modulator	SMN2 splice enh
COc1cc(/C=N\NC(=O)c2ccc(Cn3nc([N+](=O)[O-])c(Cl)c3C)o2)ccc1O	11.8%	-2.5%	-2.4%	u	u
CC(=O)c1cccc(NC(=O)CN2C(=O)CCc3cc(S(=O)(=O)N4CCCCC4)ccc32)c1	x	x	x	-4.7%	x
O=C(COc1ccccc1)NCCSc1ccccc1	20.6µM*	u	12.2%	26.9µM*	20.5%
O=C(CSc1nnc(SCc2ccc(Cl)cc2)s1)N/N=C/c1c[nH]c2ccccc12	10.2%	7.3%	-2.9%	-4.7%	-22.3%
COc1ccc(OCCOC(=O)c2cccs2)cc1	23.1µM*	1.3%	-8.4%[1.84 µM]	16.9µM*	0.1%
Cc1cc(N2CCC(C)CC2)n2nc(C)c(-c3ccccc3)c2n1	-8.5%	-3.1%	-7.5%	-9.7%	-19.9%
O=C(Nc1ccc(Br)cc1)c1cnc[nH]1	u	u	3.55µM*	23.9µM*	x
CCc1ccc(NCc2cc3ccc(OC)cc3n(CC(=O)Nc3cccc(Cl)c3C)c2=O)cc1	x	x	x	-0.2%	x
CCCc1ccc(OCc2nc(-c3ccc(NC(=O)c4cccs4)cc3)no2)cc1	u	21.8%	u	13.5µM*	u
CCc1nnc(NS(=O)(=O)c2ccc(N/C=C/C(=O)c3ccc(OC)cc3)cc2)s1	u	6.9%	-1.8%	21.3µM*	x
Oc1cc(NCc2ccccc2)cc2cccnc12	x	-31.2%	-17.8%	u	x
Cc1cccc(Nc2c([N+](=O)[O-])c(=O)n(C)c3ccccc23)c1	1.0%	-0.8%	-4.3%	21.3µM*	-10.7%[1.84 µM]
COc1cccc2oc3cc(C#CC4(O)CCCCC4)ccc3c(=O)c12	0.411µM*	0.355µM*	0.355µM*	0.601µM*	x
Cc1ccc(NC(=O)CSc2nc(=O)n(Cc3ccco3)c3c2CCC3)cc1F	x	x	x	-13.8%	x
Cc1sc(NC(=O)c2ccc(Cl)s2)c(C(N)=O)c1C	1.64µM*	u	u	2.39µM*	10µM*
COc1ccccc1-c1noc(-c2cccnc2)n1	20.6µM*	21.8%	14.0%	u	0.6%
CCOc1cc(-c2nnc(SCC(=O)NCc3ccccc3)nc2-c2ccc(OC)c(OCC)c2)ccc1OC	x	x	x	-5.7%	x
COc1ccc2oc(=O)c(C(=O)NCCc3c(C)[nH]c4ccc(Br)cc34)cc2c1	x	x	x	-1.0%	1.3%
O=C(Cn1c(=O)nc(-c2ccccc2)c2cc(Cl)ccc21)N1CCN(c2ccccc2F)CC1	x	x	x	-0.7%	x
C[C@@H]1CC2(OC3C[C@@]4(C)C5=CC[C@H]6C(C)(C)C(O[C@@H]7OC[C@@H](O)[C@H](O)[C@H]7O)CC[C@@]67C[C@@]57CC[C@]4(C)C31)OC(O)C1(C)OC21 (stereo partly drawn)	x	x	x	x	2.1%
O=C(Nc1ccc(N2CCOCC2)cc1)c1ccc([N+](=O)[O-])o1	9.2µM*	1.41µM*	1.58µM*	8.49µM*	x
COc1cccc(/C=N/c2oc(-c3ccccc3)cc2C#N)c1O	-5.3%	-2.2%	15.3%	u	-10.0%
CCc1ccc(-n2nc(CO)c(C(=O)NCc3ccccc3Cl)n2)cc1	x	x	x	u	1.2%
O=C(Nc1ccc(-c2nc3ccccc3s2)c(O)c1)c1ccc(Br)cc1	x	x	x	-2.3%	-4.4%
COc1ccc(C(=O)Nc2ccc(C3CC3(Cl)Cl)cc2)cc1 (stereo not drawn)	13.6%	25.0%	u	1.51µM*	x
SMILES	ELG1 genotoxic	NPC1 promoter act	Rab9 promoter act	FLuc modulator	SMN2 splice enh
NNC(=O)c1cccc(COc2ccc(Br)cc2)c1	u	0.316µM*	0.1µM*	10.7µM*	1µM*
COCC(=O)n1nc(-c2ccccc2)nc1NCc1ccc(N(C)C)cc1	u	u	u	16.9µM*	u
C=CCC(O)(/C=C/c1ccccc1)c1ccccc1 (stereo not drawn)	x	x	x	x	12.8%
Cc1ccc(NC(=S)N2CCCCC2)cc1C	14.1%	-2.5%	26.2%	23.9µM*	x
CC1(C)CC(=O)C(N=Nc2ccc(OC(F)F)cc2)=C(O)C1	u	-0.6%	3.0%	16.9µM*	-15.5%
COc1ccc(C(=O)c2sc3nc4c(c(C(F)(F)F)c3c2N)CN(C(C)=O)CC4)cc1OC	x	x	x	-1.9%	-12.0%
CCOc1ccccc1N1CSC2=C(C#N)C(c3c(OC)ccc4ccccc34)CC(=O)N2C1 (stereo not drawn)	-6.1%	1.4%	0.5%	7.57µM*	5.0%
C/C=C(/C)C(=O)Nc1cccc(C2=NOC3(C2)C[C@@H](C(N)=O)N(C(=O)c2ccc(OC)cc2)C3)c1 (stereo partly drawn)	4.0%	-6.8%	0.6%	3.1%	x
Cc1cc(=O)[nH]c(N/N=C/c2c[nH]c3ccccc23)n1	3.9%	3.9%	19.8%	u	x
Cc1cccc(N2CCN(Cc3cc(=O)oc4cc(C)ccc34)CC2C)c1 (stereo not drawn)	x	x	x	6.7%	19.1%
Cc1cc(NC(=O)CSc2nnnn2C2CCCC2)no1	1.4%	-1.8%	-0.6%	1.8%	16.3%
CC(=O)N/C(N)=N/c1nc2cc([N+](=O)[O-])ccc2o1	u	u	3.16µM*	u	x
COc1ccc2c(c1)CC/C2=N\OC(=O)c1ccccc1C	u	u	u	1.51µM*	-0.2%
CCOc1ccc(-c2nonc2NC(=O)c2oc3ccc(Cl)cc3c2C)cc1	x	x	x	u	-1.6%
O=C(O)c1cccc(NC(=S)NC(=O)c2ccncc2)c1	4.3%	-0.7%	2.0%	u	8.0%
COC(=O)c1ccccc1NC(=O)Nc1cc(C)ccn1	1.7%	0.9%	-2.1%	2.5%	-9.3%
CCn1c(SCC(=O)Nc2ccc3c(c2)OCCO3)nnc1-c1ccco1	-2.0%	-1.2%	2.9%	15.1µM*	-8.3%

From PubChem BioAssay
